High-throughput results as filed in PubChem.
Only some compounds are listed: those with a hit (about 7.7% of all), similar ones and a draw of the others.
RE007 growth inh: qHTS Assay for Inhibitors of the HIV-1 protein Vpr; S. pombe RE007 Vpr strain, BacTiter-Glo ATP luminescence, 24 h; Potency, µM (series often up to 92.2 µM), without a hit: top-dose activity change, negative = less growth, actives largely listed as inhibitors; 0.21% of 360,000 active; active = well fitted falling curve with a large enough effect; inconclusive = small, poorly fitted or top-dose-only effect; inactive = no such curve, though single readings can be large or run the other way; also: potency is read from the fitted curve at half-maximal effect; nearly all actives have a fitted effect of over 50% in size
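Fission yeast strain RE007, carrying one chromosomally integrated HIV-1 vpr copy, was seeded at OD 0.01 in PMG+AL medium with 23 nL pinned compound. After 24 h at 30 °C and 99% humidity, viability was read by BacTiter-Glo luminescence.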
FMDV antiviral: High Throughput Screening for Foot and Mouth Disease Virus Antivirals | Potency, µM (titrated, usually from 57.9 µM), for the others: at the highest dose activity change, negative = inhibition, hits mostly inhibitors | FMDV antiviral cell-based qHTS | 1.2% of 410,000 active; calls by dose curve; tested in HEK293T cells; also: read-out not given here; potency is read from the fitted curve at half-maximal effect; nearly all actives have a fitted effect of over 45% in size
Sm TGR block: qHTS Assay for the Inhibitors of Schistosoma Mansoni Peroxiredoxins. purified TGR, DTNB reduction, TNB absorbance 405 nm. Potency, µM (titrated, usually from 114 µM), for inactives: at the top dose activity change, negative = inhibition, actives largely listed as inhibitors. 3% of 360,000 active. AID 485364, 2010; also: potency is read from the fitted curve at half-maximal effect; nearly all actives have a fitted effect of over 60% in size
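First, TGR (20 nM dispensed) and NADPH were mixed with compound. Second, a 15 min room-temperature incubation followed. Third, further NADPH and then DTNB were added to start the reaction. Finally, TNB absorbance was monitored kinetically.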
HCMV inh: qHTS Assay for inhibitors of the human cytomegalovirus (HCMV); 4.5% of 410,000 active; HFF cells, HCMV-luciferase reporter, 72 h; stronger effect = lower value; activity change, negative = inhibition, % at 57.5 µM; in the data active = activity change below about -60%; inconclusive = no clear call, values can overlap the other calls; inactive = above about -39%
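Steps: HFFs plated, 16 h 37C; compounds added; HCMV-luciferase added to MOI 1 PFU/cell; 72 h 37C; OneGlo reagent, 5 min room temperature; luminescence read, normalized to controls.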
Giardia FBPA inh: qHTS Assay for Inhibitors of Fructose-1,6-bisphosphate Aldolase from Giardia Lamblia. A8B2U2. purified Giardia FBPA. Potency, µM (top dose mostly 59.6 µM), without a hit: at the highest dose activity, negative = inhibition, most hits filed as inhibitors. 0.71% of 290,000 active. AID 2451, 2010; also: potency is read from the fitted curve at half-maximal effect; nearly all actives have a fitted effect of over 55% in size
Target sequence (A8B2U2 whole entry, looked up): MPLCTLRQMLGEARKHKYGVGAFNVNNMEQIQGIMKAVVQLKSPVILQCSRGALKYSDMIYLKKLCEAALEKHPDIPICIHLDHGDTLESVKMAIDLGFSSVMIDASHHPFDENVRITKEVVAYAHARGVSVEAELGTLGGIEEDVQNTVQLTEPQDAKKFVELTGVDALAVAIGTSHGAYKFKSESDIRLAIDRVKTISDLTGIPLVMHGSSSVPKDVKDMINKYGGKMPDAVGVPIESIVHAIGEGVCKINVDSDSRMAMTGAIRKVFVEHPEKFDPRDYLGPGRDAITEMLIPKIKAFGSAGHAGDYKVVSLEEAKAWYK
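40 nM FBPA preincubated 10 min at RT with compound (up to 57.5 uM final), then substrate plus GAPDH/TPI/NAD/arsenate coupling and diaphorase/resazurin added. Fluorescence read after 20 min at RT, 525/598 nm.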
Tb PYK inh: qHTS of Trypanosoma Brucei Inhibitors | 0.12% of 410,000 active | Potency, µM (top dose mostly 76.8 µM), for inactives: at the top dose activity, negative = inhibition, hits mostly inhibitors | TbPYK enzyme, Kinase-Glo Plus ATP luminescence, 45 min | pyruvate kinase (Trypanosoma brucei), Q57TT1 | AID 624173, 2012; also: potency is read from the fitted curve at half-maximal effect; nearly all actives have a fitted effect of over 50% in size
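Screened from lowest to highest concentration, compounds were pinned into TbPYK/substrate mixtures, and ADP (130 uM final) was added. Plates sat at room temperature for 45 min prior to Kinase-Glo Plus detection by luminescence.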
* = called active by the depositor; ? = inconclusive; . = no result shown; ! = a repeat was not active; [ ] = dose if it differs, or a comment. Unless noted, calls follow the shape of the dose curve; as a rule, active = well fitted curve in the direction sought with a large enough effect; inconclusive = small, poorly fitted or top-dose-only effect, or another doubt; inactive = no such curve, though single readings can be large; an effect the other way counts as inactive or inconclusive. % is scaled to controls: 0 for no effect and ±100 for the full control effect.

SMILES	RE007 growth inh	FMDV antiviral	Sm TGR block	HCMV inh	Giardia FBPA inh	Tb PYK inh
CCCCC(CC)COS(=O)(=O)O (stereo not given)	.	.	.	.	.	-5%
O=c1cc(-c2ccccc2[N+](=O)[O-])oc2ccccc12	4%	27%	.	-66*	1%	-8%
O=C(C=Cc1ccccn1)c1ccccc1O	?	?	.	-80*	.	-12%
O=C(/C=C/c1ccccc1)Nc1ccc(CN2CCOCC2)cc1	2%	33%	-1%	-27	5%	-8%
CCOC(=O)c1ccccc1NC(=O)CSc1nccn1Cc1ccco1	.	-4%	?	?	.	-14%
COc1ccc(OC)c(-c2cc(C(=O)Nc3cc(C)n(Cc4ccc(Cl)cc4)n3)no2)c1	11%	22µM*	1%	9	-1%	-15%
COc1cccc(Cn2cnc3c2c(=O)n(C)c(=O)n3C)c1	.	-8%	5%	?	.	1%
COc1ccccc1NCC(=O)N/N=C/c1c(O)ccc2ccccc12	4%	-6%	-34%	-95*	-18%	2%
CCCN1C(=O)c2ccccc2NC1c1ccc(OC)cc1O (stereo not given)	6%	?	-4%	-91*	7%	-2%
Cc1cc(N/C=C/C(=O)c2cccs2)ccc1F	-24%	22%	-6%	-101*	-8%	-8%
O=C(CSc1nc(-c2ccccc2)[nH]c1-c1ccc(F)cc1)NC1CCCC1	.	-25%	3%	-18	.	1%
Cc1cccc(OCCC(=O)Nc2ccc(C)c(S(=O)(=O)N3CCCCC3)c2)c1	6%	-9%	-2%	-64*	-5%	11%
CC1CC(=O)N(CC(=O)Nc2ccc(OC(F)(F)F)cc2)c2ccccc2S1 (stereo not given)	.	-22%	-5%	10	.	2%
CCN(C(=O)CSc1nc2ccccc2n1CC(=O)Nc1ccccc1C)c1ccccc1	.	7%	-6%	7	.	1%
COc1ccccc1OCCCc1c(C)n[nH]c1C	-24%	-1%	-8%[11.4 µM]	31	-19%	-15%
CCN(CC)CCCNC(=O)Cn1nc(C)n2c(cc3sccc32)c1=O	.	-7%	-5%	-11	.	3%
COc1cc(Nc2c3ccccc3nc3ccccc23)cc(OC)c1OC	-6%	-24%	-2%	-32	-3%	6%
COC(=O)C1=C(Nc2ccc(C)cc2)C=C(C)C(C(=O)OC)C1c1ccc(OC)cc1 (stereo not given)	-19%	0%	1%	-3	-5%	2%
Cc1ccc(NC2=C/C(=N/S(=O)(=O)c3cccs3)c3ccccc3C2=O)cc1C	.	-18%	-3%	62	?	-14%
C=CCc1ccc(OCc2ccc(C(=O)Nc3ccc(NC(C)=O)cc3)o2)c(OC)c1	7%	20%	45µM*!	29	3%	9%
CCOC(=O)[C@@]12C[C@@H]1/C(=N/O)c1ccccc1O2	.	8%	.	.	4%	.
COc1cccc(/C=N/Nc2nc3ccccc3[nH]2)c1O	8%	19%	16%	-99*	-17%	-2%
CCCC[n+]1ccn(C2=C([O-])c3ccccc3C(=O)/C2=N\S(=O)(=O)c2ccccc2)c1	-2%	22µM*	3%	?	.	5%
Cc1ccc(Cl)cc1Nc1nn2c(=O)c3ccc(C(=O)NCc4ccc(F)cc4)cc3nc2s1	.	-6%	41%	-3	.	1%
O=C(NCCCCN1CCN(c2cccc(Cl)c2Cl)CC1)c1ccc2c(c1)Cc1ccccc1-2	.	-12%	.	.	-3%	.
SMILES	RE007 growth inh	FMDV antiviral	Sm TGR block	HCMV inh	Giardia FBPA inh	Tb PYK inh
CC/C=C\C[C@H](O)/C=C/C=C\C/C=C\C/C=C\CCCC(=O)O	.	.	.	.	0%	.
N#Cc1ccc(CN2CCN(C(=O)c3ccc(S(=O)(=O)N4CCCCCC4)cc3)CC2)cc1	-2%	14µM*	-29%	-78*	.	2%
COC(=O)C(CC(=O)c1ccc(Br)cc1)n1ccnc1 (stereo not given)	.	.	0.28µM*	.	?	.
Cc1cc(Nc2cccc(C(F)(F)F)c2)nc2ccc(NC(=O)c3cccnc3)cc12	.	28µM*	10%	-107*	.	0%
CCc1ccc(S(=O)(=O)Nc2cccc(-c3ccc(N4CCC(C)CC4)nn3)c2)s1	.	-13%	-2%	-17	.	0%
O=C(O)c1ccc(N2C(=O)CC(N3CCN(c4cccc(Cl)c4)CC3)C2=O)cc1 (stereo not given)	12%	0%	50µM*	29	-5%	0%
Cc1ccc(OCC(=O)NNC(=O)Cn2c(=O)cnc3ccccc32)cc1	4%	7%	-3%	-97*	.	4%
CC(=O)Nc1ccc(-c2ccnc3c2CC(C(=O)Nc2ccc(Cl)c(C(F)(F)F)c2)O3)cc1 (stereo not given)	-1%	0%	.	-26	.	-2%
O=S(=O)(Cc1ccccc1Cl)Nc1ccccn1	11%	-7%	25µM*	-13	3%	4%
COc1ccc(CN2CC(C(=O)NCc3ccc4c(c3)OCO4)CC2=O)cc1 (stereo not given)	-1%	-11%	0%	-14	4%	1%
Cc1cccc(-c2noc(CCC(=O)NCc3ccco3)n2)c1	-2%	19%	-6%	81	4%	3%
CCN1C(=O)CC(CC(=O)N2CCCCC2c2nccs2)(c2ccccc2C)C1=O (stereo not given)	.	-11%	.	.	.	.
O=C(CCOc1ccccc1)N(Cc1cccnc1)c1nc2c(F)cc(F)cc2s1	.	-16%	5.6µM*	34	.	4%
O=C(NCC1(c2ccccc2)CCCC1)c1ccccc1	3%	-18%	4%	?	-5%	-6%
O=C(c1ccccc1)C1CC1c1ccccc1 (stereo not given)	18µM*	23%	.	-25	.	3%
O=C(c1ccccc1)N(Cc1cccc(Br)c1)C1CCS(=O)(=O)C1 (stereo not given)	-10%	-20%	6%	?	3%	-12%
C=N[C@@H](C(=O)N[C@@H]1C(=O)N2[C@@H]1SC(C)(C)[C@@H]2C(=O)O)c1ccccc1	.	6%	.	.	.	.
CC1CCC(C(C)C)C(OC(=O)Cn2c(-c3ccccc3)[n+](C)c3ccccc32)C1 (stereo not given)	2%	13µM*	0%	-100*	-3%	2%
O=C(O)C1Nc2c(O)cc(Cl)c([N+](=O)[O-])c2C2C=CCC12 (stereo not given)	5%	-5%	3.5µM*	?	?	-26%
CCOC(=O)c1ccc(NC(=S)Nc2ccc(C)cc2)cc1	-7%	27%	.	-36	0%	0%
COC(=O)CCCC1=CC2=C(c3ccccc3)C(=O)C(C)(OC(=O)C3CCCC3)C(=O)C2=CN1C(CO)CO (stereo not given)	10%	-6%	40µM*	-16	?	2%
Clc1cc(Br)ccc1OCCN1CCOCC1	-13%	-5%	-9%	-8	-24%	6%
COc1cccc(C2=CC(c3ccc(C)cc3)n3ncnc3N2)c1 (stereo not given)	.	.	18µM*	.	-3%	.
